Values without a mark were called inactive. Inconclusive results are not listed. Where a call stands in place of a potency, no number is given. Activity calls are given as the source filed them. The call rests on the fitted dose curve; in most records, active means well fitted curve in the direction sought with a large enough effect; inconclusive means small, poorly fitted or top-dose-only effect, or another doubt; inactive means no such curve, though single readings can be large or run the other way.
Biological target: Hexokinase-4 (Homo sapiens) + Glucokinase regulatory protein (Homo sapiens) (UniProt P35557+Q14397)
Experiment: qHTS assay for inhibitors of recombinant human GCK-GKRP interaction: HTRF assay (AID 743207)
Conditions: recombinant GCK-GKRP HTRF binding, 60 min, with sorbitol-6-phosphate; series mostly up to 57.5 µM
Summary of the method: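 HTRF binding of 5 nM GST-GCK and 5 nM FLAG-GKRP with 2 uM S6P in pH 7.1 Hepes buffer (MgCl2, KCl, DTT, Tween 20, BSA). Anti-FLAG XL665 and anti-GST donor added, 60 min at room temperature; 665/615 nm read, normalized to with- and without-GCK controls.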

Chain of Hexokinase-4 (Homo sapiens) + Glucokinase regulatory protein (Homo sapiens) (P35557 whole entry, looked up): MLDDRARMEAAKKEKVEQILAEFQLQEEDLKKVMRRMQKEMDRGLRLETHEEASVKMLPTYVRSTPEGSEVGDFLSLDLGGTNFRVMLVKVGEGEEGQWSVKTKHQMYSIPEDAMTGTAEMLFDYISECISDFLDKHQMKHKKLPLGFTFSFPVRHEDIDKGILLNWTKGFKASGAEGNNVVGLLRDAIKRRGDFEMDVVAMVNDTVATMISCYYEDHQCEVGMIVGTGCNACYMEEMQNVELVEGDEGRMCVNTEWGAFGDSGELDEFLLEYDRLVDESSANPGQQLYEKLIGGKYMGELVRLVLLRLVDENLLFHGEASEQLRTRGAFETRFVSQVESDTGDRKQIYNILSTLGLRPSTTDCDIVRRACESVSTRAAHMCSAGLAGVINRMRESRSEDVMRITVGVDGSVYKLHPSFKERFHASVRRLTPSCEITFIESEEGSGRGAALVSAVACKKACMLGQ
Chain of Hexokinase-4 (Homo sapiens) + Glucokinase regulatory protein (Homo sapiens) (Q14397 whole entry, looked up): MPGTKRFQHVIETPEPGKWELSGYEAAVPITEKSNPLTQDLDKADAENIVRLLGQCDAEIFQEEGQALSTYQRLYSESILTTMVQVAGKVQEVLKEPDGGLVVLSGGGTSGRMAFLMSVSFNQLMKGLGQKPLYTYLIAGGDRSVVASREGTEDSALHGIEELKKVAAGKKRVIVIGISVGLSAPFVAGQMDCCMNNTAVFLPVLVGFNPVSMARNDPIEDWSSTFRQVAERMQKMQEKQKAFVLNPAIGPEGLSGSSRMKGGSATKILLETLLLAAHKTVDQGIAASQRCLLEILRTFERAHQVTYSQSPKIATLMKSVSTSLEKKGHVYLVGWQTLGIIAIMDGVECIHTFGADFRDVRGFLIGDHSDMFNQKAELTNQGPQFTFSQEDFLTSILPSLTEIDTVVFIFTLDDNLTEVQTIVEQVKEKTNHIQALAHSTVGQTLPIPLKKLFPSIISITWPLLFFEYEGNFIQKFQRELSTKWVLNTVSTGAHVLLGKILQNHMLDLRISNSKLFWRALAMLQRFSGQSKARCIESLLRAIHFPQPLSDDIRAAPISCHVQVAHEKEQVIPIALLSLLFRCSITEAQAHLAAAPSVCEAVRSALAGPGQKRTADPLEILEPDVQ

For O=C1OC(=O)C2C3CCC(O3)C12 (stereo unspecified), which Potency is on record?
The Potency was “inactive”.

For Oc1cc2c(cc1O)C(c1ccccc1)CNCC2 (stereo unspecified), which Potency is on record?
The Potency was “inactive”.

For COc1cc(/C=C(\C#N)C(=O)c2ccc(O)c(O)c2)cc(I)c1O, which Potency is on record?
The Potency was “inactive”.

Which Potency does the source give for COc1cc(N)c(Cl)cc1C(=O)OCCN1CCCCC1 here?
The Potency was “inactive”.

Which Potency does the source give for O=C(O)/C(=C/c1c(C(=O)O)[nH]c2cc(Cl)cc(Cl)c12)c1ccccc1 here?
Its Potency is “inactive”.

With NC1C=CC=C(C(=O)O)C1 (stereo unspecified) as the molecule, how does the Potency read?
The Potency was “inactive”.

With CSC(=N)N as the molecule, how does the Potency read?
Its Potency is “inactive”.

With CCCCCCCCCC[Si](C)(C)CCC(=O)NC(Cc1ccc(C)cc1)c1ccccc1 (stereo unspecified) as the molecule, how does the Potency read?
The Potency was “inactive”.

For C[N+](C)(C)CC=O, which Potency is on record?
Its Potency is “inactive”.

Which Potency does the source give for N=C(N)SCCc1cnc[nH]1 here?
Its Potency is “inactive”.

With CC(C)[C@@H]1CC[C@@H](C)C[C@@H]1P(=O)(c1ccccc1)c1ccccc1 as the molecule, how does the Potency read?
Its Potency is “inactive”.

With Nc1ccc2c3c(cccc13)C(=O)NC2=O as the molecule, how does the Potency read?
Its Potency is “inactive”.

Which Potency does the source give for COc1cc2c(CCNC(C)=O)c[nH]c2cc1O here?
The Potency was “inactive”.

With Cn1cc(C(F)(F)F)nc1-c1ccc(OCC(O)CNCCOc2ccc(O)c(C(N)=O)c2)cc1 (stereo unspecified) as the molecule, how does the Potency read?
Its Potency is “inactive”.

For COc1ccc(-c2cc3ncc(C)n3c(Nc3ncccc3C(N)=O)n2)cc1OC, which Potency is on record?
The Potency was “inactive”.

Which Potency does the source give for NCCCCN here?
Its Potency is “inactive”.

For N=S(=O)(O)Cc1noc2ccccc12, which Potency is on record?
The Potency was “inactive”.

Which Potency does the source give for NCC(O)(CS(=O)(=O)O)c1ccc(Cl)cc1 (stereo unspecified) here?
The Potency was “inactive”.

With NC(=O)CC[C@H](N)C(=O)O as the molecule, how does the Potency read?
Its Potency is “inactive”.

Which Potency does the source give for CN[C@H](CC(=O)O)C(=O)O here?
The Potency was “inactive”.

Which Potency does the source give for COc1ccc2c(c1)c(CC(=O)O)c(C)n2Cc1ccc(Cl)cc1 here?
The Potency was “inactive”.

With CSC(N)=NCCC[C@H](N)C(=O)O as the molecule, how does the Potency read?
The Potency was “inactive”.

With NCCS(=O)O as the molecule, how does the Potency read?
Its Potency is “inactive”.

Which Potency does the source give for Nc1nc2c(nc(Br)n2C2OC3COP(=O)(O)O[C@@H]3C2O)c(=O)[nH]1 (stereo partly specified) here?
Its Potency is “inactive”.

With NCCC1CCCC(CCN)N1 (stereo unspecified) as the molecule, how does the Potency read?
The Potency was “inactive”.

With NCCCCN=C(N)N as the molecule, how does the Potency read?
The Potency was “inactive”.

Which Potency does the source give for O=C(c1ccc2c(c1)OCCO2)N1CCCCC1 here?
The Potency was “inactive”.

With CN1CCN(c2nc3cc(C(F)(F)F)ccc3n3cccc23)CC1 as the molecule, how does the Potency read?
Its Potency is “inactive”.

With Oc1cc(O)c2c(c1)O[C@H](c1ccc(O)c(O)c1)[C@@H](O)C2 as the molecule, how does the Potency read?
Its Potency is “inactive”.

With CC(=O)[C@H]1CCC2C3CC=C4C[C@@H](OS(=O)(=O)O)CC[C@]4(C)C3CC[C@@]21C (stereo partly specified) as the molecule, how does the Potency read?
Its Potency is “inactive”.

With CN(C)C(=O)/N=N/C(=O)N(C)C as the molecule, how does the Potency read?
Its Potency is “inactive”.

For CNC(=O)c1cc2c(cn1)[nH]c1ccccc12, which Potency is on record?
The Potency was “inactive”.

Which Potency does the source give for N=C(N)c1ccc(OCCCCCOc2ccc(C(=N)N)cc2)cc1 (tested in a mixture with another compound) here?
Its Potency is “inactive”.

For CCCn1c(=O)c2c(ncn2C)n(CCC)c1=O, which Potency is on record?
Its Potency is “inactive”.

With C=C1C[C@@]23CC[C@H]4[C@@](C)(CCC[C@@]4(C)C(=O)O)[C@@H]2CC[C@]1(O)C3 as the molecule, how does the Potency read?
Its Potency is “inactive”.

Which Potency does the source give for OC[C@H]1O[C@H](n2cnc3c(N[C@H]4CCC[C@@H]4O)ncnc32)[C@H](O)[C@@H]1O here?
The Potency was “inactive”.

For Cc1nc(N=Nc2ccc(C(=O)O)cc2)c(COP(=O)(O)O)c(C=O)c1O, which Potency is on record?
The Potency was “inactive”.

With O=C(O)C1=CCCN(CCON=C(c2ccccc2)c2ccccc2)C1 as the molecule, how does the Potency read?
Its Potency is “inactive”.

System: not listed separately
Experiment: qHTS Assay for Identifying Gametocytocidal Compounds (AID 743244); further: potency means the concentration at half of the fitted maximal effect;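 on max response: actives lower the fluorescent signal which means gametocytes are killed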
Conditions: P. falciparum 3D7 stage III-V gametocytes, alamarBlue, 72 h; max response: hits give low values
Summary of the method: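 Compounds are pinned into medium, gametocytes (stage III–V, 3D7, 20,000 cells/well) added, and plates held 72 h at 37 °C in 5% CO2. AlamarBlue follows for 24 h before fluorescence reading.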

With O=C1OC(=O)C2C3CCC(O3)C12 (stereo unspecified) as the molecule, how does the max response read?
Its max response is 26.3%.

With Oc1cc2c(cc1O)C(c1ccccc1)CNCC2 (stereo unspecified) as the molecule, how does the max response read?
Its max response is 20.1%.

Which max response does the source give for COc1cc(/C=C(\C#N)C(=O)c2ccc(O)c(O)c2)cc(I)c1O here?
Its max response is 9.56%.

With COc1cc(N)c(Cl)cc1C(=O)OCCN1CCCCC1 as the molecule, how does the max response read?
Its max response is 4.04%.

Which max response does the source give for O=C(O)/C(=C/c1c(C(=O)O)[nH]c2cc(Cl)cc(Cl)c12)c1ccccc1 here?
Its max response is 2.21%.

With NC1C=CC=C(C(=O)O)C1 (stereo unspecified) as the molecule, how does the max response read?
Its max response is -5.22%.

Which max response does the source give for CSC(=N)N here?
The max response was 32.5%.

With CCCCCCCCCC[Si](C)(C)CCC(=O)NC(Cc1ccc(C)cc1)c1ccccc1 (stereo unspecified) as the molecule, how does the max response read?
The max response was 13.6%.

For C[N+](C)(C)CC=O, which max response is on record?
Its max response is 21.1%.

For N=C(N)SCCc1cnc[nH]1, which max response is on record?
Its max response is 9.89%.

With CC(C)[C@@H]1CC[C@@H](C)C[C@@H]1P(=O)(c1ccccc1)c1ccccc1 as the molecule, how does the max response read?
The max response was 7.79%.

With Nc1ccc2c3c(cccc13)C(=O)NC2=O as the molecule, how does the max response read?
Its max response is 4.5%.

With COc1cc2c(CCNC(C)=O)c[nH]c2cc1O as the molecule, how does the max response read?
The max response was 18.4%.

With Cn1cc(C(F)(F)F)nc1-c1ccc(OCC(O)CNCCOc2ccc(O)c(C(N)=O)c2)cc1 (stereo unspecified) as the molecule, how does the max response read?
The max response was 26.1%.

With COc1ccc(-c2cc3ncc(C)n3c(Nc3ncccc3C(N)=O)n2)cc1OC as the molecule, how does the max response read?
The max response was 12.4%.

Which max response does the source give for NCCCCN here?
Its max response is 15.5%.

Which max response does the source give for N=S(=O)(O)Cc1noc2ccccc12 here?
Its max response is 7.99%.

With NCC(O)(CS(=O)(=O)O)c1ccc(Cl)cc1 (stereo unspecified) as the molecule, how does the max response read?
The max response was -5.75%.

With NC(=O)CC[C@H](N)C(=O)O as the molecule, how does the max response read?
Its max response is -4.4%.

With CN[C@H](CC(=O)O)C(=O)O as the molecule, how does the max response read?
The max response was 19.8%.

With COc1ccc2c(c1)c(CC(=O)O)c(C)n2Cc1ccc(Cl)cc1 as the molecule, how does the max response read?
The max response was -11.4%.

Which max response does the source give for CSC(N)=NCCC[C@H](N)C(=O)O here?
Its max response is 9.52%.

With NCCS(=O)O as the molecule, how does the max response read?
The max response was 18%.

Which max response does the source give for Nc1nc2c(nc(Br)n2C2OC3COP(=O)(O)O[C@@H]3C2O)c(=O)[nH]1 (stereo partly specified) here?
The max response was 9.58%.

With NCCC1CCCC(CCN)N1 (stereo unspecified) as the molecule, how does the max response read?
Its max response is 30.6%.

With NCCCCN=C(N)N as the molecule, how does the max response read?
The max response was 3.59%.

For O=C(c1ccc2c(c1)OCCO2)N1CCCCC1, which max response is on record?
The max response was 22.1%.

Which max response does the source give for CN1CCN(c2nc3cc(C(F)(F)F)ccc3n3cccc23)CC1 here?
The max response was 14.6%.

Which max response does the source give for Oc1cc(O)c2c(c1)O[C@H](c1ccc(O)c(O)c1)[C@@H](O)C2 here?
The max response was -4.64%.

For CC(=O)[C@H]1CCC2C3CC=C4C[C@@H](OS(=O)(=O)O)CC[C@]4(C)C3CC[C@@]21C (stereo partly specified), which max response is on record?
Its max response is 21.2%.

For CN(C)C(=O)/N=N/C(=O)N(C)C, which max response is on record?
The max response was -1.96%.

Which max response does the source give for CNC(=O)c1cc2c(cn1)[nH]c1ccccc12 here?
Its max response is 10.2%.

With N=C(N)c1ccc(OCCCCCOc2ccc(C(=N)N)cc2)cc1 (tested in a mixture with another compound) as the molecule, how does the Potency read?
Its Potency is 562 nM (active).

Which max response does the source give for CCCn1c(=O)c2c(ncn2C)n(CCC)c1=O here?
Its max response is 12.3%.

For C=C1C[C@@]23CC[C@H]4[C@@](C)(CCC[C@@]4(C)C(=O)O)[C@@H]2CC[C@]1(O)C3, which max response is on record?
The max response was 31.3%.

Which max response does the source give for OC[C@H]1O[C@H](n2cnc3c(N[C@H]4CCC[C@@H]4O)ncnc32)[C@H](O)[C@@H]1O here?
The max response was 20.9%.

Which max response does the source give for Cc1nc(N=Nc2ccc(C(=O)O)cc2)c(COP(=O)(O)O)c(C=O)c1O here?
The max response was 5.37%.

With O=C(O)C1=CCCN(CCON=C(c2ccccc2)c2ccccc2)C1 as the molecule, how does the max response read?
The max response was -12.8%.

Source: PubChem BioAssay (NCATS)
